Experimental data published in PubChem BioAssay (NCI).
The panel holds about 83,000 compounds, 20% with a hit somewhere; the sample as a whole holds those more often.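 Values shown are percent growth following 48 h exposure of cells in 96-well plates to a single concentration of compound; below 10 was considered active.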 A number with no mark means an inactive call. The source made the active and inactive calls.

What was measured:
Assay in all cases: NCI-60 one-dose screen, 48 h (100 = growth as untreated, 0 = no growth, -100 = all killed)
Settings in all cases: 10 µM unless noted
SR leukemia = system: SR leukemia
RPMI-8226 leukemia = system: RPMI-8226 leukemia
OVCAR-8 ovarian = system: OVCAR-8 ovarian
OVCAR-4 ovarian = system: OVCAR-4 ovarian
SK-OV-3 ovarian = system: SK-OV-3 ovarian
IGROV1 ovarian = system: IGROV1 ovarian
OVCAR-3 ovarian = system: OVCAR-3 ovarian
HS 578T breast = system: HS 578T breast
NCI/ADR-RES ovarian = system: NCI/ADR-RES ovarian
T-47D breast = system: T-47D breast
BT-549 breast = system: BT-549 breast
MDA-MB-435 melanoma = system: MDA-MB-435 melanoma
SW-620 colon = system: SW-620 colon
MCF7 breast = system: MCF7 breast
HCC-2998 colon = system: HCC-2998 colon
KM12 colon = system: KM12 colon
HCT-116 colon = system: HCT-116 colon
OVCAR-5 ovarian = system: OVCAR-5 ovarian

Compound	growth (SR leukemia)	growth (RPMI-8226 leukemia)	growth (OVCAR-8 ovarian)	growth (OVCAR-4 ovarian)	growth (SK-OV-3 ovarian)	growth (IGROV1 ovarian) [%]	growth (OVCAR-3 ovarian)	growth (HS 578T breast)	growth (NCI/ADR-RES ovarian)	growth (T-47D breast)	growth (BT-549 breast)	growth (MDA-MB-435 melanoma)	growth (SW-620 colon)	growth (MCF7 breast)	growth (HCC-2998 colon)	growth (KM12 colon)	growth (HCT-116 colon)	growth (OVCAR-5 ovarian) [%]
COc1cccc(-c2nn(-c3ccccc3)cc2-c2ccnc(NCCNS(=O)(=O)c3cccc(F)c3)c2)c1	9.17% (active)	23.7%	20.2%	31.1%	46.6%	38	40.4%	40.2%	22.1%	6.41% (active)	46.9%	20%	46%	14.1%	17.1%	19.6%		
CC(=O)NC1=C(C#N)C(c2ccccc2Cl)c2c(ccc3ccccc23)O1 (centres undefined)	37.1%	55.5%	82%	88.8%	85%	46.1	41.2%	74.9%	33.8%	62.5%	50%	-11.2% (active)	43%	42.1%	85.4%	51.2%	47.5%	
COC(=O)C(N)CSC(c1ccccc1)(c1ccccc1)c1ccccc1 (centres undefined)	7.6% (active)	30.9%	36.8%	79.8%	19.4%	28.6	20.7%	21.5%	68.4%	23.9%	54.6%		21.1%	13.1%	12.9%	17.6%	15.7%	
Oc1cccc2ccc(N/N=C/c3cc(CN4CCCCC4)c(O)c4ncccc34)nc12	-12.7% (active)	0.883% (active)	8.27% (active)	8.09% (active)	-30.5% (active)	14.3	7.62% (active)	17.1%	8.58% (active)	25.3%	11.1%	20.2%		10.3%	5.61% (active)	9.18% (active)	1.57% (active)	
Oc1cccc2oc(=S)[nH]c12	90.4%	106%	112%		108%	110	125%	109%	102%	104%		115%	108%		100%	115%	107%	97.4
COc1ccc(-c2n[nH]nc2-c2cc3ccccc3s2)cc1O	18.6%	21.1%	27.7%	52.4%	15.5%	49	16.1%	18.3%	13.5%	43.8%	24.1%	-32.9% (active)	26.6%	19.7%	29.2%	22.7%	18.2%	
O=C1CNCCN1	102%	98.9%	103%	108%	112%	99.7	109%	100%	106%	110%	100%	107%	104%	89.3%	111%		101%	
CC1(c2ccccc2)OC1C(=O)O (centres undefined)	101%	108%	107%	112%	117%	96.8	103%	109%	94.5%	117%	94.9%	98.7%	102%	105%	96.5%	105%	101%	
NC1=NN=C2N(N)C(=O)c3cnn(-c4ccccc4)c3N2c2nc(-c3ccccc3)cc(-c3ccccc3)c21	103%	93.5%	102%	82.8%	93.2%	89	116%	101%	92.1%	71.1%	108%	108%	104%	65.5%	107%	103%	93.7%	
CC/C(=N/NC(N)=O)c1ccccc1	110%	97.8%	103%	120%	116%	108	109%	104%	104%	110%	102%	110%	105%	97%	103%	111%	109%	
C=C(C)[C@@H]1CC[C@]2(C=NCCCNCCCCNCCCN)CC[C@]3(C)[C@H](CC[C@@H]4[C@@]5(C)CCCNC(C)(C)[C@@H]5CC[C@]43C)[C@@H]12	21.7%	107%	83.8%	102%	95.8%	112	106%	104%	91.8%	90.8%	98.2%	94.8%	88.4%	89.4%	100%		77.7%	
OCCNc1nc(Nc2ccc(Cl)c(Cl)c2)nc2ccccc12	3.46% (active)	30.7%	37.5%	44.8%	62.8%	39.1	48.2%	53.3%		67.9%	77.8%	50%	28.6%	30.3%	-37.9% (active)	35.5%	29.7%	
Nc1ncnc2nc(Br)[nH]c12	91.8%		92.8%	102%	95.2%	106	106%	103%	97.1%	89.4%	95.6%	104%	106%	99.9%	109%	102%	92.4%	99.8
COc1cc(-c2cc(-c3nc4cc(Cl)c(Cl)cc4[nH]3)[nH]n2)cc(OC)c1OC	54.5%	-7.57% (active)		52.5%	104%	87.2	52.2%		39.1%	-10.8% (active)	35.3%	66.1%	82.7%	47.6%	92.3%	51.5%	52.6%	101
NNC(=O)c1nc2ccccc2[nH]1	96.4%		97.1%	118%	83.3%	106	108%	109%	112%	89.8%	95.4%	109%	105%	104%	104%	102%	91.3%	97.9
COc1cc2[nH]c(C(=O)c3cc(OC)c(OC)c(OC)c3)c(N)c2cc1C#CC1CC1	13.4%	47.6%	55.7%		32.4%	42.1	2.8% (active)	-1.8% (active)	27.7%	32.8%	53.4%	2.06% (active)		17.6%	66.1%	18%	19.1%	
COc1cc(C(=O)/C=C/c2cc(-c3ccc4c(c3)OCO4)n[nH]2)cc(OC)c1OC	-25.3% (active)	-42.4% (active)		27.7%	60.8%	64.8	-17.8% (active)		-13.5% (active)	19.7%	-11.2% (active)		-15.1% (active)	6.06% (active)	85.4%	1.81% (active)	6.54% (active)	57.6
CC(c1ccccc1)N1C(=O)C(C2SC(=S)N(C(C)c3ccccc3)C2=O)SC1=S (centres undefined)	41.4%		96.6%	97.2%	106%	76.5	76.8%	96%	97.9%	73.2%	89.5%	57.2%	54.7%	25.8%	107%	67.9%	57%	98.8
Fc1cccc(-c2[nH]nc3nc(Nc4cccnc4)sc23)c1	15%	27.2%	54%		41%	51.4	-18.3% (active)	69.4%	21.6%	50.8%	60.6%	-8.7% (active)	41.6%	29.3%	70.2%	22.8%	35%	
